# Cruzain inh Det: qHTS Assay for Promiscuous and Specific Inhibitors of Cruzain (with detergent) | purified cruzain, Z-FR-AMC fluorescence, 0.01% Triton | Potency, µM, inactives show max response, negative = inhibition, hits mostly inhibitors | actives 0.43% (n = 200,000) | Cruzipain (Trypanosoma cruzi), P25779 | AID 1478, 2009;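 also: plate controls were neutral wells for no effect and buffer without enzyme for full effect; nearly all actives have a fitted effect of over 40% in size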
# Target sequence (P25779 123-467 limits assumed): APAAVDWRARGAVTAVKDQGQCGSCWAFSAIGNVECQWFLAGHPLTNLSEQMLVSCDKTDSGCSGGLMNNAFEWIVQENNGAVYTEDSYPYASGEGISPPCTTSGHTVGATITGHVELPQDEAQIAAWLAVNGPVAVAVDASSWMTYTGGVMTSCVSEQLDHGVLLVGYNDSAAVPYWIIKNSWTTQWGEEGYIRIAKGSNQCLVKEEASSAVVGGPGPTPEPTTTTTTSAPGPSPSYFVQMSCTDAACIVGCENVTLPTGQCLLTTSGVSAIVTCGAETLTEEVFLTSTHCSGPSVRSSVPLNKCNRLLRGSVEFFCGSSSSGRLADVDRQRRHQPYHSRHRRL
#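 Cysteine protease activity tested under reducing, mildly acidic conditions (100 mM sodium acetate pH 5.5, 5 mM DTT) plus 0.01% Triton X-100. Cruzain 1.5 nM; substrate Z-FR-AMC 2 uM; 15 min compound preincubation at room temperature.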
# Cruzain noTriton: qHTS Assay for Promiscuous and Specific Inhibitors of Cruzain (without detergent); Cruzipain (Trypanosoma cruzi), P25779; purified cruzain, Z-FR-AMC fluorescence, no detergent; Potency, µM, inactives show max response, negative = inhibition, hits mostly inhibitors; actives 2.3% (n = 200,000); AID 1476, 2009;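 also: plate controls were enzyme without inhibitor for no effect and buffer without enzyme for full effect; nearly all actives have a fitted effect of over 40% in size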
#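 Detergent-free condition (0.00005% Triton X-100) in acetate buffer pH 5.5 with DTT. 1.5 nM enzyme and compound were pre-mixed 15 min, then 2 uM Z-FR-AMC substrate added; reaction progress from fluorescence change between first and third reads (60 s).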
# * hit, by the source's call; ? = inconclusive. Sampled rows, rich in hits. Any-hit rate of the full collection: about 2.6%. Calls follow the shape of the dose curve; as a rule, active = well fitted curve in the direction sought with a large enough effect; inconclusive = small, poorly fitted or top-dose-only effect, or another doubt; inactive = no such curve, though single readings can be large; an effect the other way counts as inactive or inconclusive. Potency is read from the fitted curve at half-maximal effect.
SMILES,Cruzain inh Det,Cruzain noTriton
N#CCOc1nc(N2CCOCC2)nc(N2CCOCC2)n1,-1%,6%
Nc1cccc(Cl)c1,0%,5%
Cc1cccc(N=C2NN=C(c3c(C)[nH]c4ccccc34)CS2)c1,-4%,?
CCOC(=O)CSc1nc2cc(C(=O)NCc3ccco3)ccc2c(=O)n1C1CCCCC1,0%,?
CN(C)CCN1CCc2ccccc21,-3%,-10%
COc1cc(OC)c(NC(=O)c2cc(C(C)=O)n3ccccc23)cc1Cl,2%,4%
CCOc1ccc2c(C)nc(NC3=NC(C)(C)C=C(C)N3)nc2c1,16µM*,16µM*
Cn1cc(SCC(=O)Nc2ccc3c(c2)OCO3)c2ccccc21,-6%,-17%
Cc1ccc2scc(N3CCc4ccccc4C3)c(=O)c2c1,-7%,8%
COc1ccccc1NC(=O)c1ccc(NC(=O)COC(=O)C(C)C)cc1,-4%,3%
Cc1ccc(-n2c(SCC(=O)NCc3ccc(F)cc3)nc3c([nH]c4ccccc43)c2=O)cc1,-4%,16µM*
O=C(COC(=O)CNC(=O)c1ccccc1F)NCCC1=CCCCC1,14µM*,10µM*
COc1cccc(NC(=O)C(=O)NCCc2csc(-c3ccc(C)cc3)n2)c1,0%,-2%
CC(C)CCNC(=O)CN1C(=O)CSc2ccc(S(=O)(=O)N3CCC(C)CC3)cc21,1%,9%
NC1(C(=O)O)CC(C(=O)O)C1 (stereo unspecified),2%,-3%
O=c1[nH]c2ccc(Cl)cc2c(O)c1-c1ccccc1,1%,0%
CSCC[C@H](C=O)NC(=O)[C@H](CC(C)C)NC(=O)[C@H](CC(C)C)NC(C)=O,0.0028µM*,0.0025µM*
Cc1c(C(=O)OCc2nc3scc(-c4ccccc4)c3c(=O)[nH]2)cccc1[N+](=O)[O-],-5%,?
COc1cccc(-c2csc(-c3c(N)c(C(=O)c4ccc5c(c4)OCO5)n4ccccc34)n2)c1,-2%,3.2µM*
COc1cc([C@@H]2c3cc4c(cc3[C@@H](O[C@@H]3O[C@H]5CO[C@@H](C)O[C@@H]5[C@@H](O)[C@H]3O)[C@@H]3COC(=O)[C@@H]23)OCO4)cc(OC)c1O,0%,-4%
COc1cc2nc(NCc3ccccc3)n3nc(-c4ccccc4)nc3c2cc1OC,1%,5%
CC(=O)c1cccc(NC(=O)CCCN2C(=O)COc3ccc(C)cc32)c1,18µM*,?
COc1ccccc1-c1nc(NCCN2CCOCC2)c2ccccc2n1,-3%,7%
COc1ccc(C(=O)Nc2oc(-c3ccccc3)c(-c3ccccc3)c2C#N)cc1,-2%,32µM*
Cc1cccc(C(=O)NCc2nc3ccccc3n2Cc2ccccc2Cl)c1,-15%,16%
SMILES,Cruzain inh Det,Cruzain noTriton
O=C(O)CNC(=O)/C(=C/c1ccco1)NC(=O)/C=C/c1ccccc1,-6%,2%
Nc1nc(NCc2ccccc2)nc(Nc2ccc(F)cc2)c1[N+](=O)[O-],-4%,7.9µM*
CCn1c(SCc2nc3scc(-c4ccccc4)c3c(=O)[nH]2)nnc1-c1cccs1,-4%,-26%
OC[C@@H]1[C@@H](c2ccc(F)cc2)C(c2cccc(Cl)c2)=NN1c1ccccc1,0%,32µM*
COc1ccc(-c2nc3cnc(N4CCOCC4)nc3n(Cc3cccc(OC)c3)c2=O)cc1,2%,0%
O=C(CNC(=O)Cc1ccccc1)NCC(=O)OCc1ccc(C(=O)c2ccccc2)cc1,-14%,-16%
N#C/C(=C\C1=C(N2CCOCC2)C(=C\c2ccc(Cl)cc2)/CC1)C(=O)Nc1ccccc1F,-8%,10µM*
COc1ccc(/C=N/NC(=O)Cn2nc(C)c([N+](=O)[O-])c2C)cc1,-3%,15%
O=C(CCS(=O)(=O)c1cccs1)Nc1ccc(C(=O)Nc2cccc(Cl)c2)cc1,-11%,-25%
Cc1cccc(C2=NN(c3ccccc3)[C@H](CO)[C@H]2c2ccc(Cl)cc2)c1,0%,35µM*
O=C1OC(c2cccc([N+](=O)[O-])c2)C2(CCCC2)C(=O)C12CCCCC2 (stereo unspecified),-7%,-11%
COc1ccc(NC(=O)c2c(NCc3cccc(OC)c3)sc3c2CCC3)cc1,-1%,-7%
Cc1cccc(N2CCN(C(=O)c3cn(CC(C)C)c(=O)c4c3c3ccccc3n4C)CC2)c1C,-2%,-1%
CC(C)c1ccc(NC(=O)COC(=O)[C@H](CCC(N)=O)NC(=O)c2ccc(F)cc2)cc1,?,13%
CCN(CC)CCCNC(=O)c1ccc2nc(CCc3ccccc3)oc2c1,-1%,-3%
CCCn1c(CNC(=O)c2cccs2)nc2ccccc21,-1%,7%
COc1ccc(N2CCN(Cc3cccn3-c3nnc(N4CCN(C5CCCCC5)CC4)s3)CC2)cc1,-2%,-8%
CC(=O)OC(C(=O)c1ccccc1)c1ccccc1 (stereo unspecified),-9%,-11%
CCC(C)c1ccccc1NC(=O)COC(=O)c1ccc(N2CCCC2)c([N+](=O)[O-])c1 (stereo unspecified),0%,-3%
O=C(Cc1ccccc1)NCC(=O)OCC(=O)c1ccc([N+](=O)[O-])cc1,-14%,-18%
CC(/C=C/C=C(C)/C=C/C(=O)O)=C\C=C\C=C(C)\C=C\C=C(C)\C=C\C(=O)O,-14%,?
CC(=O)NC(CCS(C)(=O)=O)C(=O)N1CCc2ccccc21 (stereo unspecified),3%,-14%
COc1ccc(-c2cc(=O)oc3cc4occ(C)c4cc23)cc1,-2%,-17%
COc1cccc(/C=N/NC(N)=S)c1OCc1cccc(Cl)c1,-24%,5µM*
COc1cc(NC(=S)NCCC(c2ccccc2)c2ccccc2)cc(OC)c1,-10%,32µM*
SMILES,Cruzain inh Det,Cruzain noTriton
CCOC(=O)c1c(C)[nH]c(C2=NNC(=Nc3cccc(Cl)c3)SC2)c1C,1%,16µM*
COc1cc(NC(=O)COc2ccc(Cl)cc2)ccc1-c1cc2ccccc2oc1=O,0%,5µM*
OC[C@@H]1[C@@H](c2ccc(Cl)cc2)C(c2ccccc2)=NN1c1ccccc1,0%,-18%
Cc1ccc(OCC(=O)Nc2ccc(O)c(-c3nc4ccccc4o3)c2)cc1,-2%,4µM*
N#CCC(=N)N1CCN(c2cccc(Cl)c2)CC1,0%,13µM*
Nc1cccc(S(=O)(=O)O)c1,-2%,-2%
CN1C(=O)C(=Cc2ccccc2Oc2ccc(Cl)c(F)c2)C(=O)N(C)C1=O,-1%,7%
CC(C)(C)C1CCc2c(sc(NC(=O)c3cc4ccccc4c(=O)o3)c2C(N)=O)C1 (stereo unspecified),-10%,-2%
Cc1cccc(OCc2nc(-c3ccc(-n4cccc4)cc3)no2)c1,2%,20µM*
Cc1cc(C)nc(-n2nc(C)c3c2NC(=O)CC3c2cc(F)ccc2F)n1 (stereo unspecified),1%,9%
OC[C@@H]1[C@@H](c2ccc(Cl)cc2)C(c2ccc(F)cc2)=NN1c1ccccc1,0%,25µM*
CCOc1ccc(-c2cc(NC(=O)c3ccccc3)c(C(=O)OC)s2)cc1,-2%,8%
CCOC(=O)/C=C/CCC/C=C/C(=O)c1ccccc1,-21%,-10%
CCCC(=O)Nc1ccc(Cl)c(NC(=S)NC(=O)c2cc3ccccc3o2)c1,-3%,5µM*
O=C(CNC(=O)c1ccc(Cl)cc1Cl)OCC(=O)c1ccc2c(c1)OCCO2,3.2µM*,3.2µM*
CCCS(=O)(=O)O,3%,-6%
